Measurements from ChEMBL document CHEMBL1961873, “Compounds: GSK PKIS; Assays: Nanosyn kinase panel” (2012).

Tests used:
[1] = target: T1, Muscle, skeletal receptor tyrosine-protein kinase (Homo sapiens) (UniProt O15146); conditions: at 1 µM;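 further: reported value is the mean percent inhibition of MuSK kinase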
T1 sequence (whole entry): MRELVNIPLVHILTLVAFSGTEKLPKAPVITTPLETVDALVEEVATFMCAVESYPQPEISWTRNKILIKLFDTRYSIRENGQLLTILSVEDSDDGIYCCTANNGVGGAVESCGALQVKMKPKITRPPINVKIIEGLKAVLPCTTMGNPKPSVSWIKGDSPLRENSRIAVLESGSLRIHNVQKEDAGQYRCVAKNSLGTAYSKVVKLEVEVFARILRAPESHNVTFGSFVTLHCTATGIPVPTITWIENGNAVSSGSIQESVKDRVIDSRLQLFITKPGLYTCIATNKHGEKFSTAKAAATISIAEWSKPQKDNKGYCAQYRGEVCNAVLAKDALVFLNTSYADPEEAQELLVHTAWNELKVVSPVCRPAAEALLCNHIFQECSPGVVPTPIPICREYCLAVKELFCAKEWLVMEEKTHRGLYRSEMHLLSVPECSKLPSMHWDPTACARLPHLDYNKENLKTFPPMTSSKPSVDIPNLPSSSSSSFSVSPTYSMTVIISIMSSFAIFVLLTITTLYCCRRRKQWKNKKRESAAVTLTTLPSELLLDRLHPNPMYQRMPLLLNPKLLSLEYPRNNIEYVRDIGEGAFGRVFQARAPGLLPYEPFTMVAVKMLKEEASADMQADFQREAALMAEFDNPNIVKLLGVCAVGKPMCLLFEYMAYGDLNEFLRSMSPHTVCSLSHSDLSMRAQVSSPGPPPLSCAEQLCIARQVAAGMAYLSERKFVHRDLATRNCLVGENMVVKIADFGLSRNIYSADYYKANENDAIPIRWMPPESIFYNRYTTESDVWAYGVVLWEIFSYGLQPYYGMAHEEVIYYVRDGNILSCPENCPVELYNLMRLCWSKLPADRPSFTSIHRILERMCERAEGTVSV

[2] = target: Platelet-derived growth factor receptor alpha (Homo sapiens) (UniProt P16234); conditions: at 0.1 µM
[3] = target: Platelet-derived growth factor receptor alpha (Homo sapiens) (UniProt P16234); conditions: at 1 µM
[4] = system: Platelet-derived growth factor receptor alpha (Homo sapiens), P16234 [D842V]; conditions: at 0.1 µM
[5] = system: Platelet-derived growth factor receptor alpha (Homo sapiens), P16234 [D842V]; conditions: at 1 µM
[6] = system: Platelet-derived growth factor receptor alpha (Homo sapiens), P16234 [T674I]; conditions: at 0.1 µM
[7] = system: Platelet-derived growth factor receptor alpha (Homo sapiens), P16234 [T674I]; conditions: at 1 µM
[8] = system: Platelet-derived growth factor receptor alpha (Homo sapiens), P16234 [V561D]; conditions: at 0.1 µM
[9] = system: Platelet-derived growth factor receptor alpha (Homo sapiens), P16234 [V561D]; conditions: at 1 µM
[10] = target: Platelet-derived growth factor receptor beta (Homo sapiens) (UniProt P09619); conditions: at 0.1 µM
[11] = target: Platelet-derived growth factor receptor beta (Homo sapiens) (UniProt P09619); conditions: at 1 µM
[12] = target: Tyrosine-protein kinase FRK (Homo sapiens) (UniProt P42685); conditions: at 0.1 µM
[13] = target: Tyrosine-protein kinase FRK (Homo sapiens) (UniProt P42685); conditions: at 1 µM
[14] = target: Protein-tyrosine kinase 2-beta (Homo sapiens) (UniProt Q14289); conditions: at 0.1 µM
[15] = target: Protein-tyrosine kinase 2-beta (Homo sapiens) (UniProt Q14289); conditions: at 1 µM
[16] = target: Proto-oncogene tyrosine-protein kinase receptor Ret (Homo sapiens) (UniProt P07949); conditions: at 0.1 µM
[17] = target: Proto-oncogene tyrosine-protein kinase receptor Ret (Homo sapiens) (UniProt P07949); conditions: at 1 µM
[18] = system: Proto-oncogene tyrosine-protein kinase receptor Ret (Homo sapiens), P07949 [V804L]; conditions: at 0.1 µM
[19] = system: Proto-oncogene tyrosine-protein kinase receptor Ret (Homo sapiens), P07949 [V804L]; conditions: at 1 µM
[20] = system: Proto-oncogene tyrosine-protein kinase receptor Ret (Homo sapiens), P07949 [Y791F]; conditions: at 0.1 µM

Sequence of Proto-oncogene tyrosine-protein kinase receptor Ret (Homo sapiens) (P07949 whole entry): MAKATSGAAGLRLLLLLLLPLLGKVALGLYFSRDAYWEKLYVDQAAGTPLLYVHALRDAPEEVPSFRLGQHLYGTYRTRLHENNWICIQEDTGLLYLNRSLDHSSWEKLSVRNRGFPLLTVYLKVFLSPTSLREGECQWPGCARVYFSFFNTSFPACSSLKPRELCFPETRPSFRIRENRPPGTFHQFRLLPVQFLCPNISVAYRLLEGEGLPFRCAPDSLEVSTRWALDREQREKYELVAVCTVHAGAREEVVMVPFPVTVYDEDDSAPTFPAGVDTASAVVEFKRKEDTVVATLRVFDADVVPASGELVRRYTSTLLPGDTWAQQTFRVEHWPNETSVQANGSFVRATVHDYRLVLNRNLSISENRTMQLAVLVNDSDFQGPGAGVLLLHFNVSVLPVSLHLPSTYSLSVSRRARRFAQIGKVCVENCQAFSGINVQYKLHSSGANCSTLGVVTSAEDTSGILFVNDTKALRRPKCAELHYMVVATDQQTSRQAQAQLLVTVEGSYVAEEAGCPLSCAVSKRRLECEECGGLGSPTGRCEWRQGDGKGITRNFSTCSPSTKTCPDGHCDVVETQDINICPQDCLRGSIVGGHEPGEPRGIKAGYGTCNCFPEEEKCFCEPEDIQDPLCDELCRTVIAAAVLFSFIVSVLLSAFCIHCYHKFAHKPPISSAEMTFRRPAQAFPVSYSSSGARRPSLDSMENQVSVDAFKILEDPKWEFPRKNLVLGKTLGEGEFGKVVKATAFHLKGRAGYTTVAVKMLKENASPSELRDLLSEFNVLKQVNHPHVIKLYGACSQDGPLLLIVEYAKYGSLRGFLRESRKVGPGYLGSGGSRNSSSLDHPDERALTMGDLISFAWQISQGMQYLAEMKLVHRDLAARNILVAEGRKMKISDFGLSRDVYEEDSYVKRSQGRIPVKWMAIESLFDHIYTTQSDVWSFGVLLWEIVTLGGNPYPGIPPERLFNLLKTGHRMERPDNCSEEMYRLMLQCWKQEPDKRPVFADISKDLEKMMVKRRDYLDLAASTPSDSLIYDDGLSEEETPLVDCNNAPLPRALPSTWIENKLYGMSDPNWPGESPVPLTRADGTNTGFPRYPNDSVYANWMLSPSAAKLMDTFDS
Sequence of Platelet-derived growth factor receptor alpha (Homo sapiens), P16234 [D842V] (P16234 whole entry D842V): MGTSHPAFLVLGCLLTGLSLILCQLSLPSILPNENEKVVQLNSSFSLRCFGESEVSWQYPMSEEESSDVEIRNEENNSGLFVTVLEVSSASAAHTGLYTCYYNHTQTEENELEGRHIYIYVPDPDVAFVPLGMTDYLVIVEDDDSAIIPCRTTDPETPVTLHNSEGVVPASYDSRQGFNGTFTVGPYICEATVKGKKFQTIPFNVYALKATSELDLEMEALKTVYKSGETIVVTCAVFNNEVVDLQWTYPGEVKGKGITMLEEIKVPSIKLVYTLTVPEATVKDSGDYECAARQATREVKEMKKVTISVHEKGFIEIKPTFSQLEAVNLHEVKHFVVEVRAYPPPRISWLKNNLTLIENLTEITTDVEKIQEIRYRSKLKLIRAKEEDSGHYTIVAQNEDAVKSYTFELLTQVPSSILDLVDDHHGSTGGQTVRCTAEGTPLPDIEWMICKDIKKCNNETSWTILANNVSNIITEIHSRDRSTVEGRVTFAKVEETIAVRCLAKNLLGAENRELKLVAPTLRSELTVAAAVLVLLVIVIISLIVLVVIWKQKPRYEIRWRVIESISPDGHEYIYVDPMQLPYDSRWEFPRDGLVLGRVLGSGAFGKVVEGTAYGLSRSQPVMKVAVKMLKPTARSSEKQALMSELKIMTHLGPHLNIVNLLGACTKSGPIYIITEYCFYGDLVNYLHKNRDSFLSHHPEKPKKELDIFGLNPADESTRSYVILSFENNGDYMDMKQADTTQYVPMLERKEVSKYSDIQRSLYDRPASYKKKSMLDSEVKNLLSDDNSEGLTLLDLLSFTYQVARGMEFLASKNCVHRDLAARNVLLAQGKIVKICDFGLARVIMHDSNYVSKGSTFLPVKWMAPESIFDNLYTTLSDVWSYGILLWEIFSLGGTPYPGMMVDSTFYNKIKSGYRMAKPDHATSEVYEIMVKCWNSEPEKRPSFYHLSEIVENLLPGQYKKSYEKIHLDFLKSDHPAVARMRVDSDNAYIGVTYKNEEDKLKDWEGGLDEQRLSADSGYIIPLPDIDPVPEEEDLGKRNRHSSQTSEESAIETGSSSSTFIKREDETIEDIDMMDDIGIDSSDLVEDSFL
Sequence of Tyrosine-protein kinase FRK (Homo sapiens) (P42685 whole entry): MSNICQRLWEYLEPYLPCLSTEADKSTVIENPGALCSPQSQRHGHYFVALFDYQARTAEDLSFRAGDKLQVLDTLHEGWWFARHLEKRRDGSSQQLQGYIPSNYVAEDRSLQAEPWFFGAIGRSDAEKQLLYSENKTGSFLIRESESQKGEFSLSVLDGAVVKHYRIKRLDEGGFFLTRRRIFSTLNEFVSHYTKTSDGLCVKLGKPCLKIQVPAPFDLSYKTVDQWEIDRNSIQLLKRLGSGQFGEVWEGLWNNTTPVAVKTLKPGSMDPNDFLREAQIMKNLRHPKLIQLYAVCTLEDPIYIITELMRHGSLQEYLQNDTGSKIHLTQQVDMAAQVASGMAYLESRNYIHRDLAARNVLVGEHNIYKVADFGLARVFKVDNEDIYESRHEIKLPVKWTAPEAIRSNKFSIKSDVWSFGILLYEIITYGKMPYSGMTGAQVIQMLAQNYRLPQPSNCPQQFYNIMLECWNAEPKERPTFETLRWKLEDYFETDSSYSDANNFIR
Sequence of Protein-tyrosine kinase 2-beta (Homo sapiens) (Q14289 whole entry, looked up): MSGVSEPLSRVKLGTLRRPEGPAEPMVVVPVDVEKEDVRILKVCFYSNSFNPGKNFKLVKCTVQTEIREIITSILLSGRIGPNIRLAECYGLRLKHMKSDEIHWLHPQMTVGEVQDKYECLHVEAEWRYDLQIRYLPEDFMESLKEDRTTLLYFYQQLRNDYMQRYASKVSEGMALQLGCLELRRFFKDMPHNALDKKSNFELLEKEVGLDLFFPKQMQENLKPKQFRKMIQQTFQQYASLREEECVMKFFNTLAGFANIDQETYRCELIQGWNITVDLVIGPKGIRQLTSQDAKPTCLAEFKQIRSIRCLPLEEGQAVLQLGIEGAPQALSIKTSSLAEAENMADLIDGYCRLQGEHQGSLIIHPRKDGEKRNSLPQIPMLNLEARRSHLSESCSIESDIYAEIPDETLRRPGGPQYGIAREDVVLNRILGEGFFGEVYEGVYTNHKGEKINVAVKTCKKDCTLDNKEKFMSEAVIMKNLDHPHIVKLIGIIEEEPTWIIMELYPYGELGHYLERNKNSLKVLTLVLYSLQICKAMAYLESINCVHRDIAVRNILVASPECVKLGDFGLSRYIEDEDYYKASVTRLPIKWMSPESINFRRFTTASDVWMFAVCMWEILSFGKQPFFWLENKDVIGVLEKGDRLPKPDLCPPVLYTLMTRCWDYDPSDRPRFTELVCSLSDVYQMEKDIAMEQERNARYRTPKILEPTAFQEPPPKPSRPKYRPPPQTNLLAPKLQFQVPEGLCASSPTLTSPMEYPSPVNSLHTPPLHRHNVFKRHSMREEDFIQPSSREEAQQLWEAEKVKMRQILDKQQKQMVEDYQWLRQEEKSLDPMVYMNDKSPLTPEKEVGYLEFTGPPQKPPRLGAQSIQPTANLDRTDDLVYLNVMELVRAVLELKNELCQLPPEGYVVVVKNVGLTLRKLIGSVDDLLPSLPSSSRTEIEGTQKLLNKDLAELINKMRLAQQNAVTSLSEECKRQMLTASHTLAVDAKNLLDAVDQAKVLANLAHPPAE
Sequence of Platelet-derived growth factor receptor alpha (Homo sapiens), P16234 [V561D] (P16234 whole entry V561D): as the sequence (P16234 whole entry D842V) above, with V561D, V842D counted along it

Row | SMILES | inhibition [1] | inhibition [2] | inhibition [3] | inhibition [4] | inhibition [5] | inhibition [6] | inhibition [7] | inhibition [8] | inhibition [9] | inhibition [10] | inhibition [11] | inhibition [12] | inhibition [13] | inhibition [14] | inhibition [15] | inhibition [16] | inhibition [17] | inhibition [18] | inhibition [19] | inhibition [20]
1 | Cn1c(-c2nonc2N)nc2cnccc21 | 5.28% | 2.63% | 7.48% | 2.81% | 4.99% | 4.72% | 6.95% | 1.45% | 3.93% | 1.55% | 6.81% | 0.98% | 1.06% | 8.49% | 4.49% | 2.99% | 4.58% | 2.88% | 1.31% | 3.98%
2 | CN(C)CCNC(=O)Nc1ccc(N(C)c2ccnc(Nc3ccc(CS(C)(=O)=O)cc3)n2)cc1 | 10.1% | 19.4% | 54% | 9.49% | 36.1% | 9.77% | 42.5% | 39.2% | 67.4% | 28.4% | 66.8% | 0.22% | 0.97% | 18.4% | 58.6% | 7.81% | 14.9% | 4.98% | 13.9% | 9.9%
3 | Cc1ccc(-c2cc3c(NC(=O)C4CC4)ncnc3o2)cc1 | 7.78% | 13.9% | 38.1% | 7.31% | 29.8% | 6.86% | 32.7% | 8.94% | 31.9% | 8.16% | 24.5% | 2.14% | 0.91% | 9.96% | 10.2% | 8.44% | 27.6% | 6.9% | 13.6% | 8.23%
